TrxR1 substrate: qHTS Assay for Substrates of Mammalian Selenoprotein Thioredoxin Reductase 1 (TrxR1): qHTS; purified TrxR1 substrate turnover, NADPH consumption readout; 0.01% of 390,000 active; Thioredoxin reductase 1, cytoplasmic (Rattus norvegicus), O89049; Potency, µM (top dose mostly 114 µM), for inactives: at the highest dose activity change, negative = substrate turnover; also: potency is read from the fitted curve at half-maximal effect; nearly all actives have a fitted effect of over 50% in size
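Rat TrxR1, dispensed at 90 nM, was prereduced with 400 uM NADPH (final) for 5 min at ~22 deg C, then incubated with compound 15 min before 400 uM selenite. A first-read NADPH fluorescence drop versus no-compound background flagged substrates.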
PI4K2A block: qHTS for small molecular inhibitors of PI4K2A | Phosphatidylinositol 4-kinase type 2-alpha (Homo sapiens), Q9BTU6 | purified PI4K2A, ADP-Glo luminescence, 1 h; active compounds read low | activity change, negative = inhibition, % at 76.9 µM | 0.13% of 420,000 active; in the data active = activity change below about -50%; inconclusive = mostly about -30% to -49%;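 also: -100% = wells without enzyme as full effect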
Target sequence (Q9BTU6 whole entry, looked up): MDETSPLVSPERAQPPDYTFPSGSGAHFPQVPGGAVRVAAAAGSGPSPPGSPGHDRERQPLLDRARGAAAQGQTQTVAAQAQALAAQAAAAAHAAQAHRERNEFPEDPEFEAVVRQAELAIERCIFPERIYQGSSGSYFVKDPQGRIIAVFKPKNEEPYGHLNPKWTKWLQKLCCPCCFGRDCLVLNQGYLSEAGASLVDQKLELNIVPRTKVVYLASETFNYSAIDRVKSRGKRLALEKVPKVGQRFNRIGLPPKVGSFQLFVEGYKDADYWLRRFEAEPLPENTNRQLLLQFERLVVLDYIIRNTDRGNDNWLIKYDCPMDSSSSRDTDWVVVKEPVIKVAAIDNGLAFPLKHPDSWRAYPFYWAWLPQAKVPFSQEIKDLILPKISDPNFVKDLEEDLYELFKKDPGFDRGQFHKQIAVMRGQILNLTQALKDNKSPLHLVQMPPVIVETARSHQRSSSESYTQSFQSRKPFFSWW
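PI4K2A activity was measured by ADP-Glo luminescence: enzyme (4 ug/mL stock) and phosphatidylinositol (1.2 mM stock) in Tris pH 7.5/MgCl2/EGTA/Triton X-100 buffer were reacted with ATP (300 microM stock) for one hour at ambient temperature.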
a7 integrin act: qHTS for Activators of Integrin-Mediated Alleviation for Muscular Dystrophy. 0.064% of 350,000 active. Potency, µM (top dose mostly 38.3 µM), inactives show at the highest dose activation, usual class: activators. alpha7betagal myoblasts, beta-gal FDG fluorescence, 48 h;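 also: potency is read from the fitted curve at half-maximal effect; 100% = response of the positive control SU9516; nearly all actives have a fitted effect of over 60% in size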
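alpha7betagal+/- myoblasts (passage 13, 250/well) treated 48 h at 37C with compounds at 1:260 dilution of DMSO stock. Lysed, then beta-galactosidase activity read as FDG fluorescence (ex 480/em 540) after 30 min, with pre-read for autofluorescence.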
GALK inh: qHTS Assay for Inhibitors of Human Galactokinase (GALK) | P51570 | Purified GALK, Kinase-Glo residual ATP luminescence | Potency, µM (titrated, usually from 57.5 µM), inactives show at the highest dose activity change, negative = inhibition, most hits filed as inhibitors | 0.007% of 270,000 active; also: potency is read from the fitted curve at half-maximal effect
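GALK at 5 nM final was combined with compound, 35 uM ATP and 100 uM galactose in HEPES pH8.0 with MgCl2 and DTT. The reaction ran one hour at room temperature before luminescent ATP detection.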
rTrxR1 inhibitor: qHTS Assay for Inhibitors of Mammalian Selenoprotein Thioredoxin Reductase 1 (TrxR1): qHTS; AID 588453, 2011; 1% of 390,000 active; Thioredoxin reductase 1, cytoplasmic (Rattus norvegicus), O89049; recombinant rTrxR1, NADPH fluorescence consumption, selenite substrate; Potency, µM (doses to about 114 µM), for the others: at the highest dose activity change, negative = inhibition, usual class: inhibitors; also: potency is read from the fitted curve at half-maximal effect; nearly all actives have a fitted effect of over 65% in size
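Rat TrxR1 (90 nM in the dispensed reagent) was pre-reduced with 400 uM NADPH for 5 min at room temperature, then incubated with compound for 15 min. After 400 uM selenite was added, NADPH fluorescence (Ex 340/Em 450 nm) was followed for 8 min.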
LDHA block: qHTS assay for inhibitors of human lactate dehydrogenase. L-lactate dehydrogenase A chain (Homo sapiens), P00338. AID 1347041, 2019. activity change, % (values are at about 110 or 230 µM). purified LDHA, NADH/diaphorase-resazurin fluorescence; active compounds read low. 0.15% of 480,000 active; in the data active = activity change below about -30%; inconclusive = mostly about -25% to -30%;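 also: plate controls were DMSO wells for no effect and wells without enzyme for full effect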
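Enzyme activity of human lactate dehydrogenase 5 (2 nM; 0.06 mM NADH, 0.2 mM pyruvate, 5 min, RT) is measured via a resazurin/diaphorase fluorescence readout of residual NADH.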
The depositor's hits bear a star; ? = inconclusive; . = no result shown; ! = a repeat was not active; [ ] = dose if it differs, or a comment. The list is not random: actives were taken first. Their share in the collection is about 1.1%. Unless noted, calls follow the shape of the dose curve; as a rule, active = well fitted curve in the direction sought with a large enough effect; inconclusive = small, poorly fitted or top-dose-only effect, or another doubt; inactive = no such curve, though single readings can be large; an effect the other way counts as inactive or inconclusive. Unless noted, % is scaled to controls: 0 for no effect and ±100 for the full control effect.

SMILES | TrxR1 substrate | PI4K2A block | a7 integrin act | GALK inh | rTrxR1 inhibitor | LDHA block
Cc1cc(=O)oc2ccc(OCC(=O)Nc3ccc4c(c3)OCCO4)cc12 | . | . | . | . | . | -3
C=CCNC(=O)CN1CCC(c2cc3ccccc3[nH]2)CC1 | . | . | . | . | . | -15
COc1ccc2c(c1)CCc1c(C(=O)N3CCCCCC3)noc1-2 | 1% | 5 | -14% | 0% | 11µM* | 12
COc1ccccc1-c1noc(CSc2nc(C3CC3)n(-c3ccccc3)n2)n1 | . | . | . | . | . | 1
O=S(=O)(/N=c1\ssc(-c2ccccc2)c1Cl)c1ccccc1 | . | . | . | . | . | 1
Cc1cccc(NC(=O)COC(=O)c2ccc3ccccc3n2)c1 | . | . | . | . | . | 10
C=CCn1c(O)c(N=NC(=O)CNC(=O)/C=C/c2ccco2)c2ccccc21 | -2% | ? | 3% | 1% | 14µM* | -3
CN(CC(=O)Nc1c(Cl)cccc1Cl)C(=O)c1cccc(-n2cccc2)c1 | 5%[57.1 µM] | -8 | 15% | . | 11%[57.1 µM] | -37*!
COc1ccc(-c2nc(CS(=O)CC(=O)NC3CCCCC3)c(C)o2)cc1OC (stereo unspecified) | 8% | 6 | 6% | 0% | 50µM* | 1
COc1cc(OC)c(C2CC(=O)N3CN(c4ccccc4)CSC3=C2C#N)cc1OC (stereo unspecified) | -17% | -6 | -10% | 0% | 32µM* | 24
CCN(C(=O)C(C)S(=O)(=O)Cc1ccccc1Cl)c1ccccc1 (stereo unspecified) | . | . | . | . | . | 12
C/C(CC(C)(C)c1ccccc1)=N\NC(N)=S | . | . | . | . | . | 22
CC(C)c1ccc(NCCC(=O)c2cccs2)cc1 | -4% | -4 | -20% | 1% | 2.8µM* | 3
Nc1ccc(-c2nc3ncccc3o2)c(O)c1 | 213% | -2 | 3% | 2% | 89µM* | -5
COc1ccccc1CC(=O)Nc1cc(C)ccn1 | -11% | -1 | 3% | -5% | -17% | -3
Cc1nc2c3ccccc3nn2c(C)c1CCC(=O)Nc1ccc(C(N)=O)cc1 | . | . | . | . | . | 0
COc1ccc2[nH]c(=O)c(CN(Cc3nnnn3Cc3ccco3)C3CCCCC3)cc2c1 | 1% | -3 | 16% | -4% | 18µM* | 0
COc1ccccc1N1CSC2=C(C#N)C(c3ccc(SC)cc3)CC(=O)N2C1 (stereo unspecified) | -5%[57.1 µM] | -17 | 1% | 1% | 13µM* | -3
CCCC(=O)OCCNc1cc(SCCC(=O)OC)c2nonc2c1[N+](=O)[O-] | -12% | 8 | 12% | 1% | 10µM* | 6
CCCOC(=O)/C(=C\c1ccc([N+](=O)[O-])o1)NC(=O)c1ccccc1 | 10%[57.1 µM] | 0 | -13% | -3% | -15% | -5
CC(=O)c1ccc(OCc2cc(C(=O)N(C)Cc3ccon3)no2)cc1 | -4% | -8 | -41% | -2% | 3% | -4
O=C(NCC(c1cccs1)N1CCCCCC1)c1cc(=O)c2ccc(Br)cc2o1 (stereo unspecified) | . | . | . | . | . | -31*
Cc1ccc2c(c1C)-c1c(ccc(C)c1C)C(=O)C2=O | 45µM* | -3 | -58% | . | ? | 19
CS(=O)(=O)c1ccc(C(=O)OCC(=O)NC2CCS(=O)(=O)C2)cc1[N+](=O)[O-] (stereo unspecified) | 4% | -7 | -26% | 9% | 7.9µM* | -2
Cc1ccc(CC#N)c(-c2c(CC#N)ccc(C)c2C)c1C | . | 2 | -13% | . | . | 1
SMILES | TrxR1 substrate | PI4K2A block | a7 integrin act | GALK inh | rTrxR1 inhibitor | LDHA block
COc1ccc(OC)c(C(=O)COC(=O)COc2cccc(Cl)c2)c1 | . | . | . | . | . | 8
NC(=O)CSc1nnc(-c2cnccn2)n1Cc1ccco1 | 11% | -1 | 8% | . | -18% | -5
O=c1c(C(c2nnnn2C2CCCCC2)N2CCCCC2)coc2ccc(Cl)cc12 (stereo unspecified) | 2% | 7 | -6% | 1% | 28µM* | -12
NC(=O)c1ccccc1NC(=S)NC(=O)c1ccc(Br)o1 | -9% | 8 | 20% | 0% | 25µM* | -5
Nc1c(Br)c(=O)[nH]c(=O)n1-c1ccc(F)cc1 | -1% | 6 | -23% | . | 40µM* | -3
CCOc1ccc(-n2cc(-c3ccccc3)c3c(NCC4CCCO4)ncnc32)cc1 (stereo unspecified) | . | . | . | . | . | 14
O=C(c1ccccc1)C(CN1CCCCC1)c1ccccc1 (stereo unspecified) | 4% | 38 | -62% | . | 25µM* | -3
COc1cccc(C(=O)NN2C(=O)C3C4C=CC(O4)C3C2=O)c1 (stereo unspecified) | -3% | -5 | 4% | -2% | 28µM* | -9
O=S(=O)(c1ccc2ccccc2c1)N1CCOCC1 | 4% | -3 | 15% | -1% | 17% | -5
CCn1c(-n2nc(C)c(C)c2C)nc2c1c(=O)n(Cc1ccccc1)c(=O)n2C | . | . | . | . | . | -2
O=C(/C=C/c1cccc(Cl)c1)c1ccc([N+](=O)[O-])o1 | -2% | -7 | -42% | . | 1.6µM* | 9
COc1ccc(-n2c(SCc3cccc4ccccc34)nnc2-c2ccccc2)cc1 | . | 7 | . | . | . | .
N#Cc1c(SCC(=O)O)nc(N2CCOCC2)c2c1CCCC2 | -1% | 6 | 23% | 3% | 6% | -6
CC(C)(C)c1ccc(O)c(O)c1 | 12% | 3 | . | . | 22µM* | 16
O=C(O)c1ccccc1SC1CC(=O)N(C2CCCCC2)C1=O (stereo unspecified) | 3% | -1 | 0% | -1% | 79µM* | 0
O=C(NCc1cccnc1)/C(=C\c1ccc(-c2cccc(Cl)c2)o1)S(=O)(=O)c1ccccc1 | -7% | 5 | -61% | -1% | 11µM* | -10
CCC(CC)NC(=O)C(C)c1ccc2cc(OC)ccc2c1 (stereo unspecified) | . | . | . | . | . | 8
C[C@H](NC(=O)C1CC(=O)N(c2ccc(F)cc2)C1)C(=O)N[C@@H](Cc1ccccc1)C(=O)O (stereo partly specified) | . | . | . | . | . | 6
O=C(c1cccc(C(=O)N2CCN(Cc3ccccc3)CC2)c1)N1CCN(Cc2ccccc2)CC1 | 11%[57.1 µM] | 7 | -3% | 0% | -48% | -3

Compound activity deposited in PubChem BioAssay by National Center for Advancing Translational Sciences (NCATS).
